About 3,700 (0.93%) of roughly 400,000 compounds were called active. Another 3% or so got no clear call; they are omitted. Many of the other results were omitted from the sample, so actives are more common in it than they were. A number with no mark means an inactive call. Calls follow the shape of the dose curve; as a rule, active = well fitted inhibition curve with a large enough effect; inconclusive = small, poorly fitted or top-dose-only effect, or another doubt; inactive = no such curve, though single readings can be large or run the other way.
% is scaled to controls: 0 for no effect and ±100 for the full control effect; potency is read from the fitted curve at half-maximal effect.

Vitamin D3 receptor (Homo sapiens), sequence (P11473 whole entry, looked up): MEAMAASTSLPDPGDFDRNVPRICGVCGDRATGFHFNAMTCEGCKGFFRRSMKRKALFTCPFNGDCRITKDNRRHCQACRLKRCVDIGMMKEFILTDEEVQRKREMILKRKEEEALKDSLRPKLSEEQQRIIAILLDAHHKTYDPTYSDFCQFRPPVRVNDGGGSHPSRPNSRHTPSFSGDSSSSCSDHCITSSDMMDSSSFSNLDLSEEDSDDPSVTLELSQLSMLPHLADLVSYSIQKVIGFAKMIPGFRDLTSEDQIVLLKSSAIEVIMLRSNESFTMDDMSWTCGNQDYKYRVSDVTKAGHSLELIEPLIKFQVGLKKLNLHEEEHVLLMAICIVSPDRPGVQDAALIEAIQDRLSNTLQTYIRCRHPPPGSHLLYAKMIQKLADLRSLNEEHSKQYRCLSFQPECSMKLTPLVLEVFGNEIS

The target in the experiment is Vitamin D3 receptor (Homo sapiens) (UniProt P11473). Description: Inhibitors of the vitamin D receptor (VDR): qHTS. The note with it: VDR-SRC2-3 peptide fluorescence polarization, 2 h; max response, negative = inhibition: hits give low values. The gist of the method:
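Reagent solutions, kept cold and dark, are dispensed first; compounds are then pinned in at 23 nl, plates briefly spun, and incubated 2 h at ambient temperature. Inhibition of VDR–SRC2-3 peptide binding is read by fluorescence polarization.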
As to `Cc1ccc(C(=O)COC(=O)C(Cc2c[nH]c3ccccc23)NC(=O)c2ccc(Br)cc2)cc1` (centres undefined), the max response, negative = inhibition was 6.05%.
Take `Oc1ccccc1N1CCN(c2ncnc3sc(-c4ccccc4)cc23)CC1`: the Potency was 22.4 µM (active).
Turning to `CCOc1ccc(N(Cc2ccccc2)C(=O)c2nc(S(C)(=O)=O)ncc2Cl)cc1`, the Potency was 12.6 µM (active).
In the case of `CCCCc1nn(-c2ccccc2C(F)(F)F)c(=O)n1Cc1ccc(-c2ccccc2S(=O)(=O)NC(=O)c2sccc2C)cc1`, the Potency is 44.7 µM (active).
In the case of `Cc1cc(C)cc(C(=O)NC2C(=O)N3C(C(=O)O)=C(CSc4nnc(C)s4)CSC23)c1` (centres undefined), the Potency is 79.4 µM (active).
Regarding `Nc1ccc2c(c1)C(O)c1ccc(Cl)cc1-2` (centres undefined), the max response, negative = inhibition was 1.49%.
With `COc1ccc(CCN2C(=O)c3oc4cc(C)cc(C)c4c(=O)c3C2c2ccccc2F)cc1OC` (centres undefined), the max response, negative = inhibition was 4.42%.
`CCC(=O)Nc1ccc2nc(SCC(=O)N3CCc4ccccc43)sc2c1`: the max response, negative = inhibition is 13%.
On the same count and under the same terms, under `CC(C)(C)c1ccc(S(=O)(=O)N2CCN(C(=O)c3cc(-c4ccc(Br)cc4)n[nH]3)CC2)cc1` stands 0.49%.
Still for that read-out and setting: under `O=C(Nc1cccc(F)c1)c1cc(-c2ccco2)nc2ccccc12` stands -14.8%.
As for `CCOC(=O)c1c(C)n(S(=O)(=O)c2ccc(C)cc2C)c2ccc(NS(=O)(=O)c3ccc(C)cc3C)cc12`, the max response, negative = inhibition was -7.13%.
Turning to `CCC1CN(S(=O)(=O)c2cc(-c3cc(C)no3)ccc2C)c2cc(C)ccc2O1` (centres undefined), the max response, negative = inhibition was 10.7%.
On to `CCOc1cccc(C(=O)Nc2nnc(S(=O)(=O)N(C)c3ccc(C)cc3)s2)c1`, for which the max response, negative = inhibition was -4.91%.
For the compound `Cc1cccc(N2CCN(c3ccc(C(=O)O)cc3NC(=O)c3ccccc3F)CC2C)c1` (centres undefined), the max response, negative = inhibition was 1.51%.
In the case of `CC(=NNC(=O)c1ccc2nc[nH]c2c1)c1ccc(Br)cc1`, the max response, negative = inhibition is -21.3%.
Same read-out and setting: for `Cc1cccc(NC(=O)CSc2nc(-c3ccco3)cc(C(F)(F)F)n2)c1C` the value was -20.2%.
With `Cc1ccc2nc(NC(=O)c3nc(SCc4ccccc4F)ncc3Cl)sc2c1`, the max response, negative = inhibition was 1.04%.
For the compound `COc1ccc(Cn2c(=O)[nH]c3cc(C(=O)N4CCN(C(=O)c5ccco5)CC4)ccc3c2=O)cc1`, the max response, negative = inhibition was -6.06%.
As to `CCCN(CCC)CCCNC(=O)Cn1ncc2c3ccccc3n(Cc3ccccc3)c2c1=O`, the max response, negative = inhibition was 11.1%.
For the compound `O=c1cc(CO)oc(C(Nc2cccc(C(F)(F)F)c2)c2ccccn2)c1O` (centres undefined), the Potency is 50.1 µM (active).
Regarding `O=C(Cc1ccccc1)Nc1sc2c(c1C(=O)Nc1ccc(Br)cc1)CCC2`, the max response, negative = inhibition is 1.17%.
On to `Cc1ccc2ccc3c(c2n1)NS(=O)(=O)c1ccccc1-3`, for which the max response, negative = inhibition is -4.3%.
In the case of `CCN(CCCNC(=O)c1ccc2c(c1)NC(=O)CN2C)c1cccc(C)c1`, the Potency was 79.4 µM (active).
Turning to `Cc1cccc(C=CC(=O)c2ccc(Cl)cc2)c1`, the Potency is 20 µM (active).

Source of the values: PubChem BioAssay AID504847 (National Center for Advancing Translational Sciences (NCATS), 2011).
